Several values for one entry are separate records, joined by “and”; a condition that tells them apart may be missing. Equal values may be shown once. Records with an inconclusive call do not appear. Where a structure was tested more than once in an assay, its records may differ in their call. Activity calls are given as the source filed them. The calls were made as follows, unless noted: active = hit-call score of the fitted dose curve at least 0.9, where 1 is the maximum; inconclusive = response in the unintended direction; inactive = score below 0.9.
Columns and labels:
[1] = CCTE_Padilla_ZF_144hpf_TERATOSCORE: (Legacy) CCTE's 144 Hour Post-fertilization zebrafish Assay Teratoscore, Padilla Lab (AID 2283679; active = hit-call score of the fitted dose curve at least 0.9, where 1 is the maximum; inactive = score below 0.9;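 as to AC50: zebrafish embryos with chorions exposed by immersion from 6-8 hpf to 5 dpf with daily renewal; teratogenicity score from eye scoring of death hatching and malformations at 144 hpf; higher score means more developmental defects relative to DMSO baseline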)
Method in brief: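 Larvae scored by eye at 144 hpf for death, hatching and malformations after a day in clean Hanks'. Before that, daily-renewed exposure at 80 uM (0.4% DMSO, 26C) from roughly 6-8 hpf through 5 dpf, 4 embryos per chemical.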

[2] = read-out: xenobiotic metabolism (CYP1A2), CYP1A2 (gene 1544); assay: CLD_CYP1A2_24hr: CellzDirect (CLD) Gene Expression Assay for xenobiotic metabolism (CYP1A2) at 24 hours (AID 2283683)
Method in brief: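 CYP1A2 mRNA induction measured by quantitative nuclease protection (chemiluminescent) in human primary hepatocytes 24 h after multi-concentration chemical dosing with daily fresh solutions. DMSO (0.2%) baseline; positive-direction fitting; morphology-based cytotoxicity noted.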

[3] = read-out: ABC Transporter (ABCB1), ABCB1 (gene 5243); assay: CLD_ABCB1_24hr: CellzDirect (CLD) Gene Expression Assay for ABC Transporter (ABCB1) at 24 hours (AID 2283684)
Method in brief: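 ABCB1 mRNA induction versus 0.2% DMSO vehicle was read by qNPA chemiluminescence at 24 h. Cultured human hepatocytes from two donor preparations received daily fresh dosing, and phase-contrast cytotoxicity calls were annotated alongside the data.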

[4] = read-out: Broad substrate specificity ATP-binding cassette transporter ABCG2 (Homo sapiens) (UniProt Q9UNQ0); assay: CLD_ABCG2_24hr: CellzDirect (CLD) Gene Expression Assay for ABC Transporter (ABCG2) at 24 hours (AID 2283685)
Method in brief: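 ABCG2 mRNA induction, read as gain of chemiluminescent signal over 0.2% DMSO, was measured by quantitative nuclease protection at 24 h. Cultured human liver hepatocytes were given fresh dosing solutions of test chemicals at several concentrations each day.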

[5] = read-out: Cytochrome P450 2B6 (Homo sapiens) (UniProt P20813); assay: CLD_CYP2B6_24hr: CellzDirect (CLD) Gene Expression Assay for xenobiotic metabolism (CYP2B6) at 24 hours (AID 2283686)
Method in brief: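 qNPA chemiluminescent measurement of mRNA at 24 hours in human primary hepatocyte cultures from two donor preparations, with daily fresh dosing and 0.2% DMSO vehicle as baseline. Morphology-based cytotoxicity flagged yes/no.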

[6] = read-out: Cytochrome P450 2C9 (Homo sapiens) (UniProt P11712); assay: CLD_CYP2C9_24hr: CellzDirect (CLD) Gene Expression Assay for xenobiotic metabolism (CYP2C9) at 24 hours (AID 2283688)
Method in brief: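 Induction of CYP2C9 mRNA was quantified by quantitative nuclease protection assay (chemiluminescence), gain of signal versus 0.2% DMSO vehicle, 24 h after dosing. Human primary hepatocytes (two donors) received fresh chemical daily at multiple concentrations; morphology-based cytotoxicity flagged yes/no.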

[7] = read-out: Cytochrome P450 3A4 (Homo sapiens) (UniProt P08684); assay: CLD_CYP3A4_24hr: CellzDirect (CLD) Gene Expression Assay for xenobiotic metabolism (CYP3A4) at 24 hours (AID 2283689)
Method in brief: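 CYP3A4 mRNA induction read by quantitative nuclease protection (chemiluminescence) 24 hr after dosing. Cultured human hepatocytes (two donor preparations) treated daily, vehicle 0.2% DMSO; phase-contrast morphology annotates cytotoxicity.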

[8] = read-out: alkyl and aryl transferase (GSTA2), GSTA2 (gene 2939); assay: CLD_GSTA2_24hr: CellzDirect (CLD) Gene Expression Assay for alkyl and aryl transferase (GSTA2) at 24 hours (AID 2283693)
Method in brief: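 GSTA2 transcript levels were quantified by quantitative nuclease protection assay in primary human hepatocytes 24 h after daily dosing with fresh solutions at multiple concentrations; 0.2% DMSO vehicle as baseline, cytotoxicity flagged morphologically.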

[9] = read-out: HMG-CoA synthase (HMGCS2), HMGCS2 (gene 3158); assay: CLD_HMGCS2_24hr: CellzDirect (CLD) Gene Expression Assay for HMG-CoA synthase (HMGCS2) at 24 hours (AID 2283691)
Method in brief: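 qNPA with S1 nuclease digestion and chemiluminescent detection gave HMGCS2 transcript levels, fitted upward against 0.2% DMSO vehicle. Cultured human hepatocytes (two donors) received fresh compound daily and were harvested at 24 h; phase-contrast morphology flagged cytotoxicity.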

[10] = read-out: Cytochrome P450 2B6 (Homo sapiens) (UniProt P20813); assay: CLD_CYP2B6_6hr: CellzDirect (CLD) Gene Expression Assay for xenobiotic metabolism (CYP2B6) at 6 hours (AID 2283677);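 also: actives raise CYP2B6 transcript above DMSO baseline so AC50 marks an inducer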
Method in brief: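 CYP2B6 transcript levels, read by chemiluminescent qNPA, were fitted for increase versus DMSO baseline; cultured human liver hepatocytes from two donor preparations were harvested 6 h after exposure to test chemicals at multiple concentrations.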

Measured: AC50

Chain of Cytochrome P450 3A4 (Homo sapiens) (P08684 whole entry, looked up): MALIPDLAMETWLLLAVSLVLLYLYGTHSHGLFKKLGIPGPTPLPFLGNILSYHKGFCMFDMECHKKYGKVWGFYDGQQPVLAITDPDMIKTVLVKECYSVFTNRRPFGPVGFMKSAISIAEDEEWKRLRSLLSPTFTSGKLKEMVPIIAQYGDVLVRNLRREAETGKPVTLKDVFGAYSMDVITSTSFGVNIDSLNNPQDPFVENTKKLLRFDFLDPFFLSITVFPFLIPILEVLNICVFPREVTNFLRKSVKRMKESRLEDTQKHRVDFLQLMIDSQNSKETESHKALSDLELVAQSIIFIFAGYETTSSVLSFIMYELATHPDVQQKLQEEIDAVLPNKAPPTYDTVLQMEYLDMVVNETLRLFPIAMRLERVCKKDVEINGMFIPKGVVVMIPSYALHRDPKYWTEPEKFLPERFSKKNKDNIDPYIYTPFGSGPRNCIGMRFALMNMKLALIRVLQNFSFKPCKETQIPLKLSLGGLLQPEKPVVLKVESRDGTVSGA
Chain of Broad substrate specificity ATP-binding cassette transporter ABCG2 (Homo sapiens) (Q9UNQ0 whole entry, looked up): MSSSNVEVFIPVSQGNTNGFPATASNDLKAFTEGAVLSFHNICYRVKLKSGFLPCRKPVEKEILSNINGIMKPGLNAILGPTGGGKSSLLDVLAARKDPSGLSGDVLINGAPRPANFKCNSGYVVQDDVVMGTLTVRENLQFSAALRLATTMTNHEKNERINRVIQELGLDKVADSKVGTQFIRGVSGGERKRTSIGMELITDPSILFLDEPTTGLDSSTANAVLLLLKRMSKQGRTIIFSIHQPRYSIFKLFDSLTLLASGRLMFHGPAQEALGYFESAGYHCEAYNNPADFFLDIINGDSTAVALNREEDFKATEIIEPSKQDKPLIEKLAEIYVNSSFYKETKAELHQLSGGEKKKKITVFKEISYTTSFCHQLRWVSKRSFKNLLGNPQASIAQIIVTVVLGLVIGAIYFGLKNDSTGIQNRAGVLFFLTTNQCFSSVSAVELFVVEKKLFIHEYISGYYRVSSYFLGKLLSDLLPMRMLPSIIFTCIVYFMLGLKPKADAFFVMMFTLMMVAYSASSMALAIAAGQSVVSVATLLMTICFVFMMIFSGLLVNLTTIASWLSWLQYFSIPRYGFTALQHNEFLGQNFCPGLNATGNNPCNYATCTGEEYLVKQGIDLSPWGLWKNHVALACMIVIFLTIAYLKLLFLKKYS

CCOC(=O)C(Cl)Cc1cc(-n2nc(C)n(C(F)F)c2=O)c(F)cc1Cl (stereo not given)
active: [1] 0.57 µM | [5] 6.33 µM | [7] 20 µM
not listed: [9] | [10]
inactive: all other assays above

O=C(O)COc1nc(Cl)c(Cl)cc1Cl
not listed: [8] | [10]
inactive: all other assays above

COc1nc(NC(C)C)nc(NC(C)C)n1
active: [10] 4.18 µM | [2] 3.61 µM | [7] 1.9 µM
not listed: [8] | [9]
inactive: all other assays above

CCCCNC(=O)n1c(NC(=O)OC)nc2ccccc21
active: [1] 1.29 µM | [2] 4.66 µM
inactive: [3] | [4] | [5] | [7] | [8]

N#CC(CCc1ccc(Cl)cc1)(Cn1cncn1)c1ccccc1 (stereo not given)
active: [1] 25.8 µM | [2] 1.24 µM | [5] 0.389 µM | [7] 1.9 µM
inactive: [3] | [4] | [6] | [8]

CCCCOC(=O)c1ccccc1C(=O)OCCCC
inactive: [3] | [4] | [5] | [6] | [7] | [9] | [8]
active: [1] 1.83 µM | [2] 4.9 µM and 20 µM | [5] 5.33 µM

Oc1ccccc1-c1ccccc1
active: [1] 53.4 µM | [2] 20 µM | [5] 6.24 µM
not listed: [3]
inactive: all other assays above

CO/C=C(/C(=O)OC)c1ccccc1Oc1cc(Oc2ccccc2C#N)ncn1
active: [10] 1 µM | [1] 1.46 µM and 4.82 µM and 4.07 µM | [5] 7.02 µM
inactive: [3] | [4] | [6] | [8]

COP(=S)(OC)Oc1nc(Cl)c(Cl)cc1Cl
active: [10] 6.24 µM | [1] 34.7 µM | [2] 4.43 µM | [5] 5.02 µM | [7] 3.97 µM
inactive: [3] | [4] | [6] | [9] | [8]

CCCCNC(=O)OCC#CI
active: [1] 0.664 µM
not listed: [10]
inactive: all other assays above

CCOC(=O)CC(SP(=S)(OC)OC)C(=O)OCC (stereo not given)
active: [1] 27.3 µM | [2] 8.3 µM
not listed: [10]
inactive: all other assays above

Cc1c(F)c(F)c(COC(=O)C2C(/C=C(\Cl)C(F)(F)F)C2(C)C)c(F)c1F (stereo not given)
active: [10] 20 µM | [1] 0.00676 µM | [5] 20 µM | [7] 5.74 µM
not listed: [6]
inactive: all other assays above

CC(Oc1ccc(Cl)cc1Cl)C(=O)O (stereo not given)
active: [1] 0.67 µM
not listed: [2] | [7] | [9]
inactive: all other assays above

COc1nc(C)nc(NC(=O)NS(=O)(=O)c2ccccc2Cl)n1
not listed: [9] | [10]
inactive: all other assays above

CNC(=O)ON=CC(C)(C)SC
active: [1] 65.3 µM
not listed: [9] | [10]
inactive: all other assays above

C=CCC1=C(C)[C@@H](OC(=O)[C@@H]2[C@@H](C=C(C)C)C2(C)C)CC1=O
inactive: [2] | [3] | [4] | [6] | [8]
active: [1] 3.51 µM | [5] 20 µM

COC(=O)N(OC)c1ccccc1COc1ccn(-c2ccc(Cl)cc2)n1
active: [1] 0.192 µM | [2] 0.545 µM | [7] 3.73 µM
not listed: [9] | [10]
inactive: all other assays above

CC(C)Oc1cc(-n2nc(C(C)(C)C)oc2=O)c(Cl)cc1Cl
inactive: [3] | [4]
active: [1] 9.05 µM | [2] 4.14 µM | [5] 0.829 µM | [7] 1.9 µM

COC(=O)C(C)Oc1ccc(Oc2ccc(Cl)cc2Cl)cc1 (stereo not given)
inactive: [2] | [3] | [4] | [5] | [6] | [7] | [9] | [8]
active: [1] 5.23 µM | [5] 20 µM and 34.6 µM | [7] 5.43 µM

C#CCOS(=O)OC1CCCCC1Oc1ccc(C(C)(C)C)cc1 (stereo not given)
inactive: [3] | [4] | [6] | [8]
active: [1] 0.22 µM | [2] 3.11 µM | [5] 3.2 µM | [7] 1.89 µM

CCON=C(CC)C1=C(O)CC(c2c(C)cc(C)cc2C)CC1=O (stereo not given)
active: [1] 64.2 µM
not listed: [8] | [10]
inactive: all other assays above

CON(C)C(=O)Nc1ccc(Cl)c(Cl)c1
inactive: [7]
active: [10] 1.83 µM | [1] 60.1 µM | [2] 1.29 µM | [5] 0.735 µM

COc1nc(C)nc(NC(=O)NS(=O)(=O)c2ccccc2CCC(F)(F)F)n1
inactive: [1] | [2] | [3] | [4] | [6] | [7] | [9] | [8]
active: [2] 1.7 µM and 11 µM | [5] 3.4 µM and 5.71 µM and 908 nM | [7] 36.7 µM and 5.29 µM

C=CC1(C)OC(=O)N(c2cc(Cl)cc(Cl)c2)C1=O (stereo not given)
active: [1] 145 µM | [2] 2.47 µM | [5] 7.15 µM
not listed: [8] | [10]
inactive: all other assays above

O=C(O)c1nc(Cl)ccc1Cl
active: [2] 9.48 µM
inactive: [1] | [2] | [5] | [7] | [9] | [8]

CCCC1COC(Cn2cncn2)(c2ccc(Cl)cc2Cl)O1 (stereo not given)
inactive: [3] | [4]
active: [1] 26.5 µM | [2] 2.13 µM | [5] 0.668 µM | [7] 1.59 µM

CCOc1cc(Oc2ccc(C(F)(F)F)cc2Cl)ccc1[N+](=O)[O-]
active: [1] 13 µM | [2] 5.69 µM | [7] 20 µM
inactive: [5]

CCNc1nc(Cl)nc(NC(C)C)n1
active: [2] 3.11 µM | [5] 3.92 µM | [7] 20 µM
inactive: [1] | [3] | [8]

N#Cc1cc(Br)c(O)c(Br)c1
inactive: [3] | [8]
active: [1] 15.3 µM | [2] 33.4 µM

COC(=O)c1ccccc1C(=O)OC
inactive: [1] | [2] | [5] | [6] | [7] | [8]

COc1cnc(OC)n2nc(NS(=O)(=O)c3c(OCC(F)F)cccc3C(F)(F)F)nc12
active: [7] 2.42 µM
not listed: [6] | [9] | [10]
inactive: all other assays above

O=C(Nc1ccccc1)Nc1ccnc(Cl)c1
active: [1] 66 µM | [2] 7.19 µM | [5] 8.15 µM
inactive: [7]

CS/C(C)=N/OC(=O)N(C)SN(C)C(=O)O/N=C(\C)SC
inactive: [3] | [4] | [6] | [9] | [8]
active: [1] 32.7 µM

C=CCC1=C(C)C(OC(=O)C2C(C=C(C)C)C2(C)C)CC1=O (stereo not given)
inactive: [2] | [3] | [4] | [5] | [8]
active: [1] 1.54 µM and 8.75 µM

CN(C)C(=S)SSC(=S)N(C)C
inactive: [3] | [4] | [7] | [8]
active: [1] 0.0128 µM

CCOP(=S)(OCC)SCn1c(=O)oc2cc(Cl)ccc21
inactive: [4] | [7]
active: [1] 13.5 µM | [2] 3.97 µM | [5] 3.97 µM

Cc1cc(Cl)ccc1OCC(=O)O
not listed: [2] | [8] | [10]
inactive: all other assays above

CC1=C(C(=O)Nc2ccccc2)SCCO1
inactive: [6]
active: [1] 6.4 µM | [2] 15.1 µM | [5] 6 µM | [7] 6.76 µM

OC(c1ccc(Cl)cc1)(c1cncnc1)c1ccccc1Cl (stereo not given)
active: [1] 32.2 µM | [5] 1.24 µM | [7] 0.542 µM
inactive: [2] | [3] | [4] | [8]

Cc1ccc(-c2c(Cl)nc(C#N)n2S(=O)(=O)N(C)C)cc1
inactive: [3] | [4] | [7] | [8]
active: [1] 5.47 µM | [2] 0.521 µM

CCCCC(CC)COC(=O)c1ccccc1C(=O)OCC(CC)CCCC (stereo not given)
inactive: [1] | [2] | [3] | [5] | [6] | [8]

CC(C)C1(C)N=C(c2nc3ccccc3cc2C(=O)O)NC1=O (stereo not given)
inactive: [1] | [2] | [5] | [7] | [9] | [8]

CCCN(CCC)c1c([N+](=O)[O-])cc(S(N)(=O)=O)cc1[N+](=O)[O-]
active: [1] 15.8 µM and 15.6 µM | [7] 11.1 µM
inactive: [3] | [6]

CCNc1nc(Cl)nc(NCC)n1
active: [2] 5.26 µM | [5] 9.74 µM
inactive: [1] | [3] | [6] | [8]

CC(C)(C)c1ccc(CSc2cnn(C(C)(C)C)c(=O)c2Cl)cc1
inactive: [2] | [3] | [4] | [8]
active: [7] 39.3 µM
